{"source": "ChEMBL document CHEMBL4513216", "about": "“Probing the Open Global Health Chemical Diversity Library for Multistage-Active Starting Points for Next-Generation Antimalarials” (ACS Infect Dis, 2020)", "note": "In all, about 68,000 compounds went through this assay and about 2,700 (4%) showed an effect of 50% or more. The sample as a whole holds a higher share of strong results than the screen did.", "data": [{"test_system": "Plasmodium berghei", "experiment": "Screen against P. berghei liver stage (PbLuc), transformed with Luciferase, at 2uM", "type": "functional, HepG2", "details": "tested at 2 uM", "units": {"INHIBITION": "%"}, "values": [{"smiles": "Cc1ccc(N2CCCC(NCc3cccc4c3OCCO4)C2)nn1", "note": "(stereo not given)", "INHIBITION": 15.13}, {"smiles": "c1ccc(CN2CCN(C3CCOC4(CCOCC4)C3)CC2)nc1", "note": "(stereo not given)", "INHIBITION": -14.69}, {"smiles": "CCN(C)C[C@@H]1CN(S(=O)(=O)c2cccc(Cl)c2)C[C@@H]1CO", "INHIBITION": 55.36}, {"smiles": "O=C(CCn1ncc2ccccc21)N1CCCC(Cc2cccnc2)C1", "note": "(stereo not given)", "INHIBITION": 20.44}, {"smiles": "CC1(CO)COC(Cc2ccc(Cl)cc2)=N1", "note": "(stereo not given)", "INHIBITION": -6.98}, {"smiles": "Cc1ccc(O)c(C(=O)N2CCOCC2c2c(C)nn(C)c2C)c1", "note": "(stereo not given)", "INHIBITION": 60.71}, {"smiles": "Cc1cccc(S(=O)(=O)N2CC[C@H]3[C@H]2CCN3c2ncccn2)c1", "INHIBITION": 29.19}, {"smiles": "Cc1cccc(N(CCC(N)=O)CC(=O)Nc2ccccc2)c1", "INHIBITION": 50.31}, {"smiles": "Cc1c(Cl)cccc1S(=O)(=O)N1CCC2(CC1)OCCS2", "INHIBITION": -21.09}, {"smiles": "c1cncc(COCC2CN(Cc3ccncc3)Cc3ccnn3C2)c1", "note": "(stereo not given)", "INHIBITION": -34.65}, {"smiles": "NC1CCCCN(Cc2ccccc2CS(=O)(=O)c2ccccc2)C1", "note": "(stereo not given)", "INHIBITION": 21.97}, {"smiles": "O=C(CCn1cccn1)NS(=O)(=O)N1CCCc2ccccc21", "INHIBITION": -1.45}, {"smiles": "Cc1occc1C(=O)N1CCC2(CCN(Cc3nccs3)C2)CC1", "INHIBITION": -6.15}, {"smiles": "CC(CNC(=O)N1CCSCC1)Cc1cccs1", "note": "(stereo not given)", "INHIBITION": -49.29}, {"smiles": "CCS(=O)(=O)N1CCC2(CN(Cc3ccc(C)o3)C2)C1", "INHIBITION": 54.23}, {"smiles": "CN(C)C(=O)CN(C)C(=O)c1cnc(Cc2ccc(F)cc2)s1", "INHIBITION": 52.08}, {"smiles": "COCC(=O)N1CCC(c2nccn2CC2CC2)CC1", "INHIBITION": -34.68}, {"smiles": "Cc1cnn(CC2CCCN2C(=O)c2ccccc2-n2cnnn2)c1", "note": "(stereo not given)", "INHIBITION": 21.39}, {"smiles": "COc1ccccc1C(C)CC(=O)N1CC[C@H](O)C1", "note": "(stereo not given in full)", "INHIBITION": -22.65}, {"smiles": "CNC(=O)CN1CCOCC12CCN(Cc1ccncc1)CC2", "INHIBITION": 34.47}, {"smiles": "O=c1[nH]c(COc2ccc(Cl)cc2)nc2c1CCNC2", "INHIBITION": 12}, {"smiles": "Cc1nc(C2CCCN(C(=O)Cn3ccccc3=O)C2)sc1C", "note": "(stereo not given)", "INHIBITION": 14.77}, {"smiles": "Cc1ccccc1CS(=O)(=O)CC(=O)N(C)Cc1ccccc1F", "INHIBITION": -38.35}, {"smiles": "Cc1ccc(CN2CCCC3(CCCN3S(C)(=O)=O)C2)s1", "note": "(stereo not given)", "INHIBITION": 51.26}, {"smiles": "Cc1cc(C(C)NC(=O)c2cnc3onc(C)c3c2)c(C)o1", "note": "(stereo not given)", "INHIBITION": 4.49}, {"smiles": "CC(Cn1cccn1)NCc1csc2c1CCCC2", "note": "(stereo not given)", "INHIBITION": 49.88}, {"smiles": "Cc1nn2cccnc2c1C(=O)N1CCCC(n2ccnc2)C1", "note": "(stereo not given)", "INHIBITION": 28.51}, {"smiles": "Cc1nc(CN)cc(N2CCC(O)(c3ccc(Cl)cc3)CC2)n1", "INHIBITION": 59.94}, {"smiles": "O=C1N(CC2CC2)CCC12CCCN(c1ncc(F)cn1)C2", "note": "(stereo not given)", "INHIBITION": -14.61}, {"smiles": "CN(C)c1ccc(NC(=O)NCc2cccnc2N(C)C)cn1", "INHIBITION": 1.63}, {"smiles": "O=C(CCc1ccco1)Nc1cc(C(F)(F)F)c[nH]c1=O", "INHIBITION": 19.35}, {"smiles": "CCN(Cc1ccncc1)CC1(O)CCN(C(=O)c2ccccc2C)C1", "note": "(stereo not given)", "INHIBITION": 44.07}, {"smiles": "Cc1nc(C)c(C(=O)N2CCCc3c(F)cccc32)o1", "INHIBITION": 54.77}, {"smiles": "COCC(c1cccc(C(F)(F)F)c1)N(C)C(=O)c1ccccn1", "note": "(stereo not given)", "INHIBITION": -9.61}, {"smiles": "O=C(CCc1ccccc1F)NS(=O)(=O)c1ccc2c(c1)OCCO2", "INHIBITION": 7.71}, {"smiles": "CCC1CN(C(=O)c2cccc(O)c2)CCC(=O)N1Cc1ccccc1", "note": "(stereo not given)", "INHIBITION": -0.23}, {"smiles": "CCC(C(=O)NCc1csc(N2CCOCC2)n1)n1cccn1", "note": "(stereo not given)", "INHIBITION": 17.78}, {"smiles": "Cc1noc(C)c1CN1C(=O)[C@@H]2CC[C@H]1CN(Cc1cscn1)C2", "INHIBITION": -55.91}, {"smiles": "Cc1cc(C(N)=O)nc(C2(C)CCCN2Cc2cnn(C)c2C)n1", "note": "(stereo not given)", "INHIBITION": 40.31}, {"smiles": "CC(=O)N[C@@H]1CN(C2CCN(c3cccc(C)c3C)CC2)C[C@H]1C(C)C", "INHIBITION": 29.13}, {"smiles": "CNC(=O)c1cc2c(nc1NC(C)C)CCN(C(=O)NC(C)C)CC2", "INHIBITION": 54.06}, {"smiles": "Cc1ncoc1C(=O)N1C[C@H]2CCC[C@@]2(COCc2cccnc2)C1", "INHIBITION": 30.77}, {"smiles": "CC(=O)N1C[C@H]2CCCN(Cc3ccc(C)o3)[C@H]2C1", "INHIBITION": -41.73}, {"smiles": "Fc1ccc(CN2CCC3(CC2)CC(c2cccnc2)CO3)cc1", "note": "(stereo not given)", "INHIBITION": -14.21}, {"smiles": "Cc1nc(C)n(CC2CCCCN2CCC(=O)Nc2cc(C)on2)n1", "note": "(stereo not given)", "INHIBITION": -14.71}, {"smiles": "O=C(Cn1cc(C(=O)O)cn1)Nc1c(Cl)cccc1Cl", "INHIBITION": 6.26}, {"smiles": "O=C(COCc1ccccc1)Nc1ccccn1", "INHIBITION": 62.51}, {"smiles": "Cn1c(SCC2OCCc3ccccc32)n[nH]c1=O", "note": "(stereo not given)", "INHIBITION": 54.53}, {"smiles": "O=C(NCC1CCCCO1)c1ccc(-c2ccco2)[nH]c1=O", "note": "(stereo not given)", "INHIBITION": 38.67}, {"smiles": "CCCc1noc(CCC(=O)N2CCCC2c2ccc(OC)cc2)n1", "note": "(stereo not given)", "INHIBITION": 30.29}, {"smiles": "CN(Cc1cccs1)c1cc(N2CCCC2CO)ncn1", "note": "(stereo not given)", "INHIBITION": -25.71}, {"smiles": "Cc1nc2sccn2c1C(=O)N1CCc2c(nc(N)[nH]c2=O)C1", "INHIBITION": -14.71}, {"smiles": "CCCC(C)NC(=O)CCN1C(=O)CCc2cc(F)ccc21", "note": "(stereo not given)", "INHIBITION": 6.92}, {"smiles": "NC(=O)C1(CCCc2ccccn2)CCCN(CCO)C1", "note": "(stereo not given)", "INHIBITION": -17.3}, {"smiles": "Cc1cc(NC(=O)Cn2cc(C#N)c(=O)c3cc(Br)ccc32)no1", "INHIBITION": 3.43}, {"smiles": "COC(=O)NCC(=O)N1CCC(Oc2cccc(C)c2)CC1", "INHIBITION": -31.79}, {"smiles": "CCc1nc(CN2CCOC(Cn3cncn3)C2)no1", "note": "(stereo not given)", "INHIBITION": 55.7}, {"smiles": "CCn1c(C)nnc1CN(C)C1CCN(Cc2nnc(C3CC3)o2)C1", "note": "(stereo not given)", "INHIBITION": 12.75}, {"smiles": "NC(=O)C1(CCCc2ccncc2)CCCN1", "note": "(stereo not given)", "INHIBITION": 46.98}, {"smiles": "CN(C)C(=O)COCC1CN(Cc2ccsc2)Cc2nccn2C1", "note": "(stereo not given)", "INHIBITION": 15.44}, {"smiles": "O=C(Nc1cccnc1)[C@H]1C[C@H]2OCC[C@H]2N(Cc2ccc(F)cc2)C1", "INHIBITION": 26.62}, {"smiles": "CCOc1ccccc1Nc1nc2c(C)nn(C)c2c(=O)n1C", "INHIBITION": -51.9}, {"smiles": "O=C(O)CSc1nnc(-c2ccn[nH]2)n1-c1ccccc1C(F)(F)F", "INHIBITION": -43.98}, {"smiles": "COCC(=O)N1CCN(C(=O)CCc2ccsc2)CC1", "INHIBITION": 67.28}, {"smiles": "CCS(=O)(=O)NCCNC(=O)c1cnc(-c2ccccc2)nc1", "INHIBITION": -22.82}, {"smiles": "O=C(C1CC1)N1CCC2(CCN(Cc3cccc(F)c3)CC2)CC1", "INHIBITION": 27.05}, {"smiles": "OCC1CCCCN1CCn1ccnc1-c1ccc2c(c1)OCCO2", "note": "(stereo not given)", "INHIBITION": 63.46}, {"smiles": "COC(C)(C)CNC(=O)C1CCC(=O)N(C2CCCC2)C1", "note": "(stereo not given)", "INHIBITION": 8.03}, {"smiles": "CCc1nnc(NC(=O)NCCN(C)C(=O)OC(C)(C)C)s1", "INHIBITION": -23.06}, {"smiles": "COc1cc(S(=O)(=O)N2CCCc3ccccc32)cc(C(=O)O)c1OC", "INHIBITION": 56.72}]}]}
